DAX1 inh-1: DAX1 (NR0B1) inhibitors, primary screen, cell-based, HEK293, Gal4-DAX1, luciferase luminescence. HEK293 Gal4-DAX1 luciferase reporter. inhibition, % at 6.75 µM. 340,000 tested, 0.99% active. AID 504766, 2011;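 active means inhibition above the mean over all tested compounds plus 3 SD, cut at about 4.2% in these data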;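 further: 0% = DAX1-transfected cells with DMSO and 100% = empty-vector control cells with DMSO; inhibition shows as a rise in luminescence from relieved DAX1 repression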
hcDAF12 agonist: H. contortus DAF-12 nuclear receptor activators, primary screen, cell-based, luminescence, HEK293, lit1-tk-luc reporter. HEK293 hcDAF-12 lit1-tk-luc reporter; 0% DMSO, 100% Δ7-dafachronic acid. activation, % at 6.8 µM. 370,000 tested, 1.4% active. AID 652067, 2013;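 active means activation above the mean of all tested compounds plus 3 SD, cut at about 5.5% in these data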;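 further: 100% = response to 3 µM Δ7-dafachronic acid high control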
hgDAF-12 ag: H. glycines DAF-12 receptor agonists, primary screen, cell-based, luminescence, HEK293, GAL4 fusion, UAS-luciferase | HEK293 GAL4-hgDAF12 UAS-luciferase reporter, agonist luminescence; normalized to butyrate control | activation, % at 6.8 µM | 370,000 tested, 1.8% active | Nuclear hormone receptor DAF-12 (Heterodera glycines), GAL4 fusion;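 active means activation above a cutoff set at the mean of all screened compounds plus 3 SD, cut at about 10% in these data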;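 further: 0% = DMSO wells and 100% = sodium butyrate wells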
ssDAF-12 act: S. stercoralis DAF-12 nuclear receptor activators, primary screen, cell-based, luminescence, HEK293, GRIP1 co-expression, lit1-tk-luc | HEK293 ssDAF-12/GRIP1 lit1-tk-luc reporter; % of 3 µM dafachronic acid response | activation, % at 6.8 µM | 370,000 tested, 1% active;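 active means activation above the mean over all tested compounds plus 3 SD, cut at about 0.9% in these data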;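 further: 0% = DMSO-only wells and 100% = 3 µM delta7-dafachronic acid wells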
NR1D1 modulator: modulators of Rev-erb alpha DNA binding, primary screen, biochemical, FITC-DNA, fluorescence polarization, uHTS; Nuclear receptor subfamily 1 group D member 1 (Homo sapiens), P20393; Rev-erbα–FITC-DNA binding, 90 min; activity, % at 10 µM; 370,000 tested, 0.79% active; AID 1259318, 2017;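 active means activity above about 14%, limit read from the data; passing the limit was not always enough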;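 further: 0% = DMSO wells with 35 nM protein and 100% = DMSO wells with 750 nM protein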
Target sequence (P20393 whole entry, looked up): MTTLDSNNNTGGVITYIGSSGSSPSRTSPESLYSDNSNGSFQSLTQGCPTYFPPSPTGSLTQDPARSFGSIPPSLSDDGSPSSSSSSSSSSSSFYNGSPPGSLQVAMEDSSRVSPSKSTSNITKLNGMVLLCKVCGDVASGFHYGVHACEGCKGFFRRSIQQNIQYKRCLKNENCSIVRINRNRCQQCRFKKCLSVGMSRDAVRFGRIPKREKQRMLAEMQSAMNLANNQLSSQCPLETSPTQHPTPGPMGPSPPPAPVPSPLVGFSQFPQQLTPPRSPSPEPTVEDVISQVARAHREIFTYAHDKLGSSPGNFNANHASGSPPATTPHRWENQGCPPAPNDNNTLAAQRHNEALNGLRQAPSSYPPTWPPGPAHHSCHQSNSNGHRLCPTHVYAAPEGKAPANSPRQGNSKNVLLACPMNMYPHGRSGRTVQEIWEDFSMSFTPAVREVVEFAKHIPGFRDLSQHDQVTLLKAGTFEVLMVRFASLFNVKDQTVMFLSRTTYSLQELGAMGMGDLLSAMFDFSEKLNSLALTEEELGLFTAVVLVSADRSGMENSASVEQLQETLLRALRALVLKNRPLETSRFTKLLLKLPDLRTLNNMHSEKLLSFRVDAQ
DAX1 inh-2: DAX1 (NR0B1) inhibitors on StAR promoter, primary screen, cell-based, luminescence, SF-1 (NR5A1), full-length DAX-1; inhibition, % at 6.8 µM; 370,000 tested, 1.1% active; HEK293T StAR-luciferase reporter, SF-1/DAX-1 repression relief; AID 652010, 2013;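 active means inhibition above the mean over all tested compounds plus 3 SD, cut at about 3.6% in these data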;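 further: 0% = DAX-1 cells with DMSO and 100% = cells lacking DAX-1 with DMSO; higher inhibition means more luminescence from relief of DAX-1 repression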
hgDAF12 conf: H. glycines DAF-12 receptor agonists, confirmation, cell-based, luminescence, HEK293, GAL4-LBD fusion; AID 743050, 2013; 3,300 tested, 80% active; shares compounds with hgDAF-12 ag; HEK293 GAL4-hgDAF12 luciferase reporter, agonist mode; percent of butyrate response; activation, % at 6.8 µM;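 active means mean activation over triplicate wells above the hit cutoff derived from the earlier primary screen, cut at about 11% in these data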;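 further: 0% = DMSO low control and 100% = 2 mM sodium butyrate high control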
LXR ag 2: LXR agonists, Gal4 luciferase reporter, confirmation, counter-screen for hgDAF-12 agonist project, cell-based, luminescence, HEK293, H. glycines campaign | shares compounds with hgDAF-12 ag | 24 h | activation, % at 6.8 µM | 3,300 tested, under 10 active;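 active means mean activation of the triplicate above a set limit carried over from the primary screen, none filed active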
* = called active by the depositor; x = no result shown. Shown are actives, neighbours in structure and some others; about 4.8% of the full set was active somewhere.

SMILES	DAX1 inh-1	hcDAF12 agonist	hgDAF-12 ag	ssDAF-12 act	NR1D1 modulator	DAX1 inh-2	hgDAF12 conf	LXR ag 2
COc1cccc(CNC(=O)CN2CCCc3ccccc32)c1	x	1.9	1.2	-0.3	1.1	-0.3	x	x
CC(NCc1ccco1)C(=O)N1CCN(c2ccc(F)cc2)CC1 (stereo not drawn)	x	-0.8	4.9	-1.3	-4.5	-0.4	x	x
Cn1cnnc1SCC(=O)Nc1ccc2nc(SCc3ccccc3F)sc2c1	1.8	1.2	13.2*	-0.7	4.7	0.8	12.6*	0.4
CCOc1ccc(C(=O)Nc2ccc3[nH]ncc3c2)cc1	-1.5	5.5	15.8*	0.5	1.9	2.0	14.9*	0.8
COC(=O)c1cnc(SCC(=O)c2ccccc2)n1C	3.7	6.1*	15.3*	-0.1	-5.2	1.6	14.0*	0.6
Cc1ccccc1CN1[C@@H](C)[C@H](c2ccccc2)Oc2cccc(N3CCCC3)c2S1(=O)=O	x	1.3	0.6	-1.2	-0.8	1.6	x	x
O=C(C[C@H]1CC[C@@H](NC(=O)Nc2ccc3c(c2)OCO3)[C@@H](CO)O1)NCc1ccccc1	x	2.3	-2.1	-0.9	4.5	0.7	x	x
O=C(CN1CCc2onc(-c3ccc(-n4cc(COc5ccc([N+](=O)[O-])cc5)nn4)cc3)c2C1=O)N1CCOCC1	x	-1.0	-0.8	-1.6	-3.8	-1.0	x	x
Cc1c(C(=O)Nc2ccccc2)cnn1-c1ccccc1	2.3	5.4	10.0	-0.5	-2.5	1.5	x	x
O=C(NCC1CCCO1)c1cc(-c2ccc(F)cc2)no1 (stereo not drawn)	2.2	4.0	18.4*	0.4	3.9	2.1	19.1*	0.1
COCC(=O)Nc1ccc2c(c1)C(=O)N(C)[C@@H]1CC[C@@H](CC(=O)OC)O[C@H]1CO2	x	-0.6	-0.8	-1.3	-2.1	-0.2	x	x
Cc1ccn2cc(-c3cccc(NS(C)(=O)=O)c3)nc2c1	1.5	0.2	13.7*	-0.1	2.6	2.0	10.9*	0.4
CNc1nc(-c2ccc3c(c2)CCN3C(=O)c2ccccc2F)cs1	1.3	5.0	23.4*	-0.1	-3.2	3.9*	18.0*	0.7
CCN(CC)CCCN1C(=O)C(=O)/C(=C(/O)c2ccc(OC)cc2)C1c1ccco1 (stereo not drawn)	0.2	1.0	14.1*	-1.2	-1.1	-0.5	3.8	0.1
Oc1ccc(/C=N/Nc2cccc3cccnc23)c(O)c1	0.1	2.9	5.0	-0.1	5.7	2.2	x	x
COc1ccc2ccccc2c1/C=N/Nc1cccc(C(=O)O)c1	0.8	1.2	2.7	-0.1	4.6	0.4	x	x
O=c1sc2ccccc2n1CCOc1ccccc1	2.2	5.6*	14.8*	0.5	-4.4	2.5	12.3*	0.6
Cc1nn(Cc2ccccc2Cl)c(Cl)c1C(=O)NCCc1ccccc1	2.9	2.6	16.9*	-0.2	1.4	4.0*	15.1*	0.7

Screens: PubChem BioAssay, several laboratories
